Counter-ions that a name gives are not always drawn.
Key:
Assay in all cases: Euclidean distance of Cell Painting phenotypic profile (signed KS, 77 features) to DMSO centroid (dimensionless distance); 5 or 10 uM (library dependent); higher = stronger phenotypic change vs DMSO (phenoactivity)
Conditions in all cases: 48 h
[1] = test system: 786-O
Method in brief: (§1)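 At 10 or 5 uM, as set by the library, and 0.1% DMSO final, compounds were applied for 48 h to five cancer lines and one healthy fibroblast line. Stained cells were imaged confocally at 20X in 9 fields per well, and Harmony extracted 77 features scored as signed Kolmogorov-Smirnov statistics against vehicle wells on the same plate. Profiles underwent plate-position correction, correlation weighting and replicate averaging at the top dose. Phenoactivity is the Euclidean distance from each such profile to the median vehicle profile.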

[2] = test system: A549
Method in brief: as §1

[3] = test system: DU145
Method in brief: as §1

[4] = test system: FB
Method in brief: as §1

[5] = test system: HEPG2
Method in brief: as §1

[6] = test system: OVCAR4
Method in brief: as §1

Row | SMILES | Euclidean distance [1] | Euclidean distance [2] | Euclidean distance [3] | Euclidean distance [4] | Euclidean distance [5] | Euclidean distance [6]
1 | CC[C@H](C)[C@H](NC(=O)[C@H](Cc1ccc(O)cc1)NC(=O)[C@@H](NC(=O)[C@H](CCCN=C(N)N)NC(=O)[C@@H](N)CC(=O)O)C(C)C)C(=O)N[C@@H](Cc1cnc[nH]1)C(=O)N1CCC[C@H]1C(=O)N[C@@H](Cc1ccccc1)C(=O)O [Angiotensin II human Acetate] | 1.66 | 0.986 | 0.817 | 1.24 | 0.532 | 0.985
2 | CCOC(=O)c1ccc(NC2CCCCC2)c(N)c1 [Ferrostatin-1 (Fer-1)] | 0.915 | 1.54 | 1.71 | 1.18 | 0.921 | 1.09
3 | Cn1cc(-c2nc(N[C@@H]3CCCC[C@@H]3N)c(F)c3c2C(=O)NC3)cn1 | 2.54 | 2.93 | 2.88 | 2.99 | 1.85 | 2.99
4 | CN1C(C(=O)Nc2ccccn2)=C(O)c2ccccc2S1(=O)=O [Piroxicam] | 0.732 | 0.909 | 0.966 | 0.725 | 1.06 | 0.704
5 | COC(=O)C1=C(C)NC(C)=C(C(=O)OC(C)C)C1c1cccc2nonc12 (stereo unspecified) [Isradipine] | 1.36 | 1.33 | 1.21 | 1.42 | 1.56 | 1.1
6 | CCS(=O)(=O)N1CC(CC#N)(n2cc(-c3ncnc4[nH]ccc34)cn2)C1 | 1.86 | 0.875 | 1.45 | 1.57 | 0.589 | 0.899
7 | Cc1ccc(S(=O)(=O)/C=C/C#N)cc1 | 1.7 | 1.37 | 1.36 | 3.14 | 2.05 | 2.5
8 | O=c1sn(-c2cccc3ccccc23)c(=O)n1Cc1ccccc1 [Tideglusib] | 0.967 | 0.321 | 0.768 | 0.656 | 0.456 | 1.14
9 | C=C(CC)C(=O)c1ccc(OCC(=O)O)c(Cl)c1Cl [Ethacrynic Acid] | 1.19 | 1.01 | 1.03 | 1.17 | 1.05 | 1.14
10 | CC(C)=CCC/C(C)=C/CC/C(C)=C/CCC(=O)OC/C=C(\C)CCC=C(C)C [Gefarnate] | 0.868 | 0.898 | 0.637 | 1.09 | 0.64 | 0.606
11 | NCCNc1ccc(NCCN)c2c1C(=O)c1ccncc1C2=O [Pixantrone Maleate] | 4.41 | 3.32 | 3.46 | 4.14 | 4.48 | 3.49
12 | COc1c(-c2ccc3cc(NS(C)(=O)=O)ccc3c2)cc(-n2ccc(=O)[nH]c2=O)cc1C(C)(C)C [Dasabuvir(ABT-333)] | 1.78 | 1.78 | 1.27 | 1.48 | 1.05 | 1.42
13 | CNC(=O)c1cc(Oc2ccc(NC(=O)Nc3cc(C(C)(C)C)nn3-c3ccc4ncccc4c3)c(F)c2)ccn1 [DCC-2036 (Rebastinib)] | 2.89 | 3.75 | 4.62 | 2.57 | 2.72 | 2.63
14 | Cc1ccccc1C(C(=O)NC1CCCCC1)N(C(=O)Cn1ccnc1C)c1cccc(F)c1 (stereo unspecified) | 1.02 | 1.06 | 1.01 | 1.52 | 0.839 | 1.59
15 | COc1cc2ncnc(Nc3ccc(F)c(Cl)c3)c2cc1NC(=O)/C=C/CN1CCCCC1 | 3.46 | 4.69 | 2.82 | 2.17 | 1.47 | 2.05
16 | O=C(Nc1cccnc1)N1CCC(Cc2cccc(Oc3ccc(C(F)(F)F)cn3)c2)CC1 | 0.844 | 1.34 | 0.774 | 0.825 | 1.94 | 0.736
17 | Nc1ccc(-c2ccc3ncc4ccc(=O)n(-c5cccc(C(F)(F)F)c5)c4c3c2)cn1 [Torin 2] | 5.09 | 3.59 | 1.08 | 1.45 | 1.26 | 2.88
18 | CC(CCc1ccc(O)cc1)NCC(O)c1ccc(O)cc1 (stereo unspecified) [Ractopamine HCl] | 0.802 | 0.83 | 0.987 | 1.14 | 0.522 | 1.07
19 | c1ccc([C@H]2CN3CCSC3=N2)cc1 [Levamisole hydrochloride] | 0.976 | 0.704 | 1.37 | 0.953 | 0.417 | 1.23
20 | COc1cc(CCc2cc(NC(=O)c3ccc(N4CC(C)NC(C)C4)cc3)n[nH]2)cc(OC)c1 (stereo unspecified) | 1.7 | 1.94 | 1.5 | 3.59 | 2.79 | 1.46
21 | O=C(Nc1cccc(Cl)c1)c1ccccn1 | 1.22 | 0.467 | 0.841 | 0.785 | 0.522 | 0.899

— the supplement of paper PMC10127200
